Screening data (PubChem BioAssay)
A selection: hits, their analogues and other compounds. The true share with any hit is near 10%.
SARS PLpro yeast: SARS-CoV PLP inhibition in yeast. S. cerevisiae expressing SARS-CoV PLpro, growth rescue. Potency, µM (series often up to 32.9 µM), for the others: at the highest dose activity, positive = growth rescue, hits mostly activators. 330,000 compounds, 0.19% hits; calls by dose curve; note: 0% is about no effect; nearly all actives have a fitted effect of over 55% in size
Pf growth 96h: inhibits malaria parasite growth, 96 h | AID 504834 | Potency, µM (top dose mostly 28.7 µM), without a hit: at the top dose activity change, negative = inhibition, hits mostly inhibitors | 320,000 compounds, 6.9% hits | P. falciparum luciferase reporter growth, 96 h; note: % is set by controls: 0 for no effect and ±100 for the full control effect
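Parasite growth measured via integrated firefly luciferase reporter in P. falciparum. Infected erythrocytes at 2% hematocrit, 0.05% parasitemia final were treated 96 hours at 37 C under 5% CO2, and luminescence was read.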
NS1 inh: influenza NS1 inhibition. Potency, µM (top dose mostly 46.1 µM), for inactives: top-dose activity, positive = more growth. 270,000 compounds, 0.4% hits. AID 2326; calls by dose curve; note: actives are rising curves; nearly all actives have a fitted effect of over 50% in size
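Growth recovery, yeast-based: influenza A NS1 expressed in S. cerevisiae causes slow growth, and suppressors are detected by OD600. The parent strain without NS1 is used as positive control.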
Pf growth 48h: inhibits P. falciparum growth in the first generation, 48 h; P. falciparum luciferase growth in erythrocytes, 48 h; Potency, µM (titrated, usually from 28.7 µM), for the others: at the top dose activity change, negative = inhibition, hits mostly inhibitors; 310,000 compounds, 5.9% hits; AID 504832; note: % is set by controls: 0 for no effect and ±100 for the full control effect
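Compounds are pin-transferred into medium, infected erythrocytes (2% hematocrit, 0.1% parasitemia final) are added, and plates sit one parasite generation at 37 C in 5% CO2. Detection reagent is then added and luminescence measured.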
Active calls of the source: *; ? = inconclusive; · = no result shown; [ ] = another dose, or the depositor's remark. Unless noted, calls come from the whole dose curve; as a rule, active = well fitted inhibition curve with a large enough effect; inconclusive = small, poorly fitted or top-dose-only effect, or another doubt; inactive = no such curve, though single readings can be large or run the other way. Potency is the fitted concentration of half-maximal effect.

SMILES | SARS PLpro yeast | Pf growth 96h | NS1 inh | Pf growth 48h
CC(C)c1ccc(S(=O)(=O)N2CCN(C(C)C(=O)N3CCCC3)CC2)cc1 (stereo unspecified) | -9.4% | 11.7µM* | · | ?
COc1ccc(CN(C)CC2CCCN(CCc3ccc(Cl)cc3)C2)cc1OC (stereo unspecified) | -1.3% | -10.1% | -14.1% | ?
O=C(Nc1ccc(C(=O)N2CCCC2)cc1)c1ccc(F)cc1Cl | 1.0% | 46.1% | -2.9% | -1.0%
Cc1ccc(C)c2c1cc(C)c1nnc(SCC(=O)N3CCCc4ccccc43)n12 | -2.2% | 47.6% | 3.3% | 5.3%
CC(=O)c1cnc2nc(SCc3ccc(C)cc3)nn2c1C | -2.0% | 13.1µM* | -8.3% | 27.5%
O=C(O)[C@@H](O)[C@@H](O)[C@H](O)[C@H](O)CO | · | 8.49µM* | 11.8% | 6.01µM*
O=C(COC(=O)c1cc(S(=O)(=O)N2CCCCC2)ccc1N1CCOCC1)c1ccccc1 | -2.3% | ? | · | 8.28µM*
CCOC(=O)N1CCC(N2Cc3cccc(C(=O)N4CCN(c5cccc(C)c5C)CC4)c3C2=O)CC1 | -2.9% | ? | · | 10.4µM*
Cn1c(N)c(C(=O)CSc2n[nH]c(-c3ccccc3)n2)c(=O)n(C)c1=O | -4.2% | ? | · | -14.7%
O=C(Nc1ccccc1-c1nnn(CC(=O)N2CCCc3ccccc32)n1)c1ccc(Cl)cc1 | 11.8% | 11.7µM* | 2.8% | ?
C/C(CC(=O)Nc1ccc(Cl)c(C(F)(F)F)c1)=N\NC(=O)c1cccc(O)c1 | -9.2% | -1.1% | -21.5% | 11.7µM*
Cc1cccc(OCC(=O)Nc2ccccc2N2CCCCC2)c1 | -9.1% | -9.5% | -72.9% | ?
O=C(c1cn(-c2ccccc2)nc1-c1cccnc1)N1CCN(S(=O)(=O)c2cccc(F)c2)CC1 | -3.9% | ? | · | ?
COc1ccc(/C=C/C(=O)N2CCN(S(=O)(=O)c3ccccc3Br)CC2)cc1OC | -9.3% | · | · | ·
COc1ccc(CNc2nc3ccccc3n2CCN2CCCCC2)cc1 | 0.1% | ? | 5.9% | -30.5%[5.75 µM]
O=C(NCc1ccco1)C(c1ccccc1)N(Cc1ccccc1)C(=O)Cn1nnc2ccccc21 (stereo unspecified) | -3.7% | 9.28µM* | 6.7% | -22.1%
CC1CCCCC12NC(=O)N(CC(=O)N1CCN(S(=O)(=O)/C=C/c3ccccc3)CC1)C2=O (stereo unspecified) | 1.6% | ? | · | 10.4µM*
COc1ccc2cc(C=O)n(C)c2c1 | -1.6% | ? | · | 14.2%
O=C(O)CCc1ccc(S(=O)(=O)Nc2ccccc2N2CCCCC2)cc1 | -9.2% | · | · | ·
Cc1ccc(-n2c(SCC(=O)NCCN3C(=O)CSC3=O)nnc2-c2cccc(C)c2)cc1 | -14.0% | ? | 1.2% | ?
COc1ccccc1CCN1CCCC(CN(C)Cc2ccc(OCCO)cc2)C1 (stereo unspecified) | 5.6% | 0.0% | 2.5% | ?
CCCCCC(=O)N/N=C/c1ccco1 | -9.5% | 13.1µM* | 3.3% | 26.8%
COc1ccccc1CNC(=O)COC(=O)C1CCN(S(=O)(=O)c2ccccc2)CC1 | 1.6% | 13.4% | · | ?
Nc1nc(N)c(N=Nc2ccc(Cl)cc2)c(=O)[nH]1 | 0.9% | 3.3% | · | -7.6%
COc1ccc(-c2c(-c3ccccc3)c(C(=O)C(=O)NCCCN(C)C)n3ccc4cc(OC)c(OC)cc4c23)cc1OC | 2.0% | 2.94µM* | 3.5% | ·
SMILES | SARS PLpro yeast | Pf growth 96h | NS1 inh | Pf growth 48h
O=C(NC(Cc1c[nH]c2ccccc12)C(=O)O)/C(=C/c1ccc2c(c1)OCO2)NC(=O)c1ccccc1 (stereo unspecified) | 1.2% | 48.7% | · | -10.2%
CN(C(=O)c1cccc(NC(=O)Cc2ccc([N+](=O)[O-])cc2)c1)C1CC1 | 1.5% | · | · | ·
S=c1nc2ccccc2c2nc(-c3ccccc3Br)[nH]n12 | 2.8% | 2.33µM* | ? | 2.94µM*
Cc1ccc(-c2ccc(=O)n(CC(=O)N3CCN(c4cccc(C)c4)C(C)C3)n2)cc1 (stereo unspecified) | -6.1% | 11.7µM* | -62.9% | 46.0%
CC(=O)N1N=C(c2ccc(Cl)cc2)CC1c1ccco1 (stereo unspecified) | -0.7% | -5.2% | -1.6% | 14.7%
CCOC(=O)N1CCC(NC(=O)c2oc3c(F)cccc3c2C)CC1 | 2.9% | -0.3% | 4.5% | 44.5%
CCOc1ccccc1N1CCN(c2nc3ccccc3nc2C(C#N)C(=O)OC)CC1 (stereo unspecified) | -2.1% | ? | -5.5% | ?
C=C(C)c1cccc(C(C)(C)NC(=O)NCc2cccnc2)c1 | -1.2% | ? | -0.6% | 0.0%
CC(C)c1cc(=O)oc2c3c4c(cc12)CCCN4CCC3 | -9.2% | 32.9% | ? | 11.7µM*
Cc1ccc(N(Cc2ccccc2)C(=O)c2cccc(F)c2)cc1 | -1.5% | -5.7% | 7.3% | 5.0%
COc1ccc(C(=O)C2CCCN(Cc3cn[nH]c3-c3ccc(F)cc3)C2)cc1OC (stereo unspecified) | -1.0% | 6.1% | 0.5% | -7.0%
COC(=O)CCC(=O)N(C)CC1CCCN(CCc2cccc(C(F)(F)F)c2)C1 (stereo unspecified) | -1.1% | ? | 8.8% | 11.9%
Cc1ccc(-c2cc(C(F)F)nc(N3CCOCC3)n2)cc1 | -3.2% | ? | -2.0% | ?
CCN(CC(=O)Nc1ccc(NC(C)=O)cc1)C(=O)c1ccc2c(c1)S(=O)(=O)N=C1CCCCCN12 | 2.1% | 35.3% | · | -24.5%
c1ccc(-c2[nH]c(-c3ccccc3)[n+](CC3CO3)c2-c2ccccc2)cc1 (stereo unspecified) | -32.6% | 10.4µM* | -19.9% | ?
O=C(COC(=O)COc1ccccc1F)NCCc1ccc(F)cc1 | 0.5% | -3.0% | · | -19.4%
CC1(C)Cc2cccc(OCC(=O)N3CCN(c4cccc(C(F)(F)F)c4)CC3)c2O1 | -6.7% | ? | · | ?
COCCCNC(=O)c1cc2c(-c3ccc(Cl)cc3)nn(C)c2s1 | 2.4% | 43.0% | -7.8% | ·
COc1ccccc1C(CNC(=O)c1cc(S(=O)(=O)N2CCOCC2)ccc1C)N1CCCC1 (stereo unspecified) | -5.2% | ? | · | ?
O=C(O)CCC(=O)NNC(=O)c1cccs1 | 0.2% | 34.1% | 4.9% | 7.6%
Cc1cc(NC(=O)CSc2ccc3nnc(-c4ccccc4)n3n2)no1 | -5.6% | 13.1% | 0.1% | 2.62µM*
Cc1cc(=O)[nH]c2cc3oc4ccccc4c3cc12 | · | · | -13.6% | ·
CC(=O)Nc1ccc(C2=NN(C)C(=NCc3ccccc3)SC2)cc1 | 1.2% | 11.7µM* | · | ?
COc1ccccc1NC(=S)N1CCN(c2nc(-c3ccccc3)cs2)CC1 | -2.0% | -7.6% | 9.6% | -4.0%
CC(C)CCn1nnnc1CN1CCN(c2ccccc2)CC1 | -0.5% | 22.4% | -2.7% | 4.7%
SMILES | SARS PLpro yeast | Pf growth 96h | NS1 inh | Pf growth 48h
O=C(CCNC(=O)N1CCn2c1nc1ccccc12)NCc1ccccc1Cl | 4.4% | -19.7% | -19.6% | -9.3%
COc1ccc(NC(=O)c2ccccc2NC(=O)CN2CCCCCC2)cc1 | 0.1% | 42.7% | · | 7.0%
Cc1ccc(-n2c(SCC(=O)NCCN3C(=O)CSC3=O)nnc2-c2ccccc2)cc1 | -12.0% | 14.7µM* | -2.4% | -10.8%
CCOc1cccc(CN(C)CC2CCCN(CCc3ccc(Cl)cc3)C2)c1O (stereo unspecified) | -0.2% | 1.47µM* | 0.0% | 3.7µM*
Cc1cc(NC(=O)CN2CCN(c3ccc(O)cc3)CC2)no1 | 0.4% | 9.28µM* | 6.7% | ?
COc1ccccc1NC(=O)c1ccc2c(c1)N(CC(=O)NC(C)C)C(=O)C(C)(C)O2 | -1.7% | -23.7% | 4.0% | -11.5%
